Active and inactive are the calls of the source. A call without a number means that no potency is given here. The call rests on the fitted dose curve; in most records, active means well fitted curve in the direction sought with a large enough effect; inconclusive means small, poorly fitted or top-dose-only effect, or another doubt; inactive means no such curve, though single readings can be large; an effect the other way counts as inactive or inconclusive.
target: Cytochrome P450 3A4 (Homo sapiens) (UniProt P08684); experiment: qHTS Assay for Activators of Cytochrome P450 3A4 (AID 885); details: recombinant CYP3A4, Luciferin-PPXE luminescence, 60 min; series mostly up to 57.1 µM; further: nearly all actives have a fitted effect of over 65% in size
Procedure, shortened: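 Signal was normalized against complete inhibition by 57 uM ketoconazole. The reaction used 20nM CYP3A4 with 25uM Luciferin-PPXE, 10-min compound preincubation and a 60-min NADPH-supported step at RT.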

Chain of Cytochrome P450 3A4 (Homo sapiens) (P08684 whole entry, looked up): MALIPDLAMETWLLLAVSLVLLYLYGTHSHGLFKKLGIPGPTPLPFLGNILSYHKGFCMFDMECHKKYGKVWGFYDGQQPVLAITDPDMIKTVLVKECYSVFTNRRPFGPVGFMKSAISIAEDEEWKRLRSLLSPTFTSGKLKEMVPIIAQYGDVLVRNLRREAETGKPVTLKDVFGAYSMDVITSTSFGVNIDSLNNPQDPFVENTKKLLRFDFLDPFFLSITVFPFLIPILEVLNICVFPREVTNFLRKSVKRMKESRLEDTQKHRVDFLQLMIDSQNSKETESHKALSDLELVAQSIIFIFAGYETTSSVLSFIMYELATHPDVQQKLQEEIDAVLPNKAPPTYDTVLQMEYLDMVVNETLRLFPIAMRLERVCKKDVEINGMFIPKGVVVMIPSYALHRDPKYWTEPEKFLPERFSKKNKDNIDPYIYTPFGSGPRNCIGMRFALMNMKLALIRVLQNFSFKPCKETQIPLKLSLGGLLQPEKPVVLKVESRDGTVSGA

Question: For `COc1c2c(c(CC=C(C)C)c3oc(=O)c(-c4ccc(O)cc4)c(O)c13)OC(C)(C)C=C2`, which Potency is on record?
Answer: inactive

Question: Which Potency does the source give for `CCC1C(=O)OC[C@H]1Cc1cncn1C` (some centres undefined) here?
Answer: inactive

Question: For `C=CCO[C@@H](Cn1ccnc1)c1ccc(Cl)cc1Cl`, which Potency is on record?
Answer: inactive

Question: Which Potency does the source give for `CC(=O)Oc1c2c(c(CC=C(C)C)c3c1C(=O)C1=CC4CC5C(C)(C)OC(C/C=C(\C)C(=O)O)(C4=O)[C@]15O3)OC(C)(CCC=C(C)C)C=C2` (some centres undefined) here?
Answer: inactive

Question: With `CNNC` as the molecule, how does the Potency read?
Answer: inactive

Question: Which Potency does the source give for `CCCCN(CC)c1c([N+](=O)[O-])cc(C(F)(F)F)cc1[N+](=O)[O-]` here?
Answer: inactive

Question: For `Cc1cccc2c3c(ccc12)C1=C(C(=O)C3=O)C(C)CO1` (centres undefined), which Potency is on record?
Answer: inactive

Question: Which Potency does the source give for `CC1(C)C(C(Cl)Cl)C2(Cl)C(Cl)C(Cl)C1(Cl)C2(Cl)Cl` (centres undefined) here?
Answer: inactive

Question: For `COC(=O)[C@]1(C)CC[C@@]2(C)CC[C@@]3(C)C4=CC=C5C(=CC(=O)C(O)=C5C)[C@@]4(C)CC[C@@]3(C)C2C1` (some centres undefined), which Potency is on record?
Answer: inactive

Question: Which Potency does the source give for `OCC(O)Cc1ccc2c(c1)OCO2` (centres undefined) here?
Answer: inactive

Question: With `COC(=O)/C(C)=C\CC12OC(C)(C)C3CC(C=C4C(=O)c5c(OC)c6c(c(CC=C(C)C)c5OC431)OC(C)(CCC=C(C)C)C=C6)C2=O` (centres undefined) as the molecule, how does the Potency read?
Answer: inactive

Question: For `CN(CCC(N)CC(=O)NC1C=CC(n2ccc(N)nc2=O)OC1C(=O)O)C(=N)N` (centres undefined), which Potency is on record?
Answer: inactive

Question: Which Potency does the source give for `CC[C@]1(O)CC(O[C@@H]2CC(N(C)C)C(O)C(C)O2)c2c(cc3c(c2O)C(=O)c2c(O)cccc2C3=O)C1C(=O)OC` (some centres undefined) here?
Answer: inactive

Question: Which Potency does the source give for `COc1ccc(C2Oc3c(I)c(OC)cc(OC)c3CC2O)cc1OC` (centres undefined) here?
Answer: inactive

Question: For `N#Cc1c(Cl)c(Cl)c(Cl)c(C#N)c1Cl`, which Potency is on record?
Answer: inactive

test system: not listed separately; experiment: Confirmation and Secondary Assay for Modulators of Hemoglobin Beta Chain Splicing at IVS2 654 locus (AID 910); details: HeLa EGFP-654 splicing reporter, GFP fluorescence, 48 h; series mostly up to 46.1 µM;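 further: per-well total GFP intensity by laser scanning cytometry after 2-day treatment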;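 further: potency means the concentration at half of the fitted maximal effect; potency of activators that raise GFP signal by restoring correct splicing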
Procedure, shortened: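 HeLa cells stably carrying EGFP interrupted by mutant beta-globin IVS2-654 intron (CMV-driven) were treated with compound for 2 days at 37C; corrected splicing was scored as total peak GFP intensity per well (488 nm excitation, 500-520 nm emission).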

Question: With `COc1c2c(c(CC=C(C)C)c3oc(=O)c(-c4ccc(O)cc4)c(O)c13)OC(C)(C)C=C2` as the molecule, how does the Potency read?
Answer: inactive

Question: Which Potency does the source give for `CCC1C(=O)OC[C@H]1Cc1cncn1C` (some centres undefined) here?
Answer: inactive

Question: Which Potency does the source give for `CC(=O)Oc1c2c(c(CC=C(C)C)c3c1C(=O)C1=CC4CC5C(C)(C)OC(C/C=C(\C)C(=O)O)(C4=O)[C@]15O3)OC(C)(CCC=C(C)C)C=C2` (some centres undefined) here?
Answer: inactive

Question: With `CNNC` as the molecule, how does the Potency read?
Answer: inactive

Question: With `CC(=O)OC1C2CCC3C1(CC(O)[C@@]1(O)[C@@H](CC(O)C1(C)C)[C@]3(C)O)C[C@@]2(C)O` (some centres undefined) as the molecule, how does the Potency read?
Answer: inactive

Question: With `O=C1CC[C@]2(O)C3Cc4ccc(O)c5c4C2(CCN3CC2CC2)C1O5` (some centres undefined) as the molecule, how does the Potency read?
Answer: inactive

Question: With `CCCCN(CC)c1c([N+](=O)[O-])cc(C(F)(F)F)cc1[N+](=O)[O-]` as the molecule, how does the Potency read?
Answer: inactive

Question: With `COc1ccc(C(=O)O)cc1OC` as the molecule, how does the Potency read?
Answer: inactive

Question: Which Potency does the source give for `CN(C)C1C(=O)C(C(N)=O)=C(O)[C@@]2(O)C(=O)C3=C(O)c4c(O)cccc4[C@@](C)(O)C3CC12` (some centres undefined) here?
Answer: inactive

Question: Which Potency does the source give for `CCC1C2CC3C4N(C)c5ccccc5[C@]45CC(C2C5O)N3C1O` (some centres undefined) here?
Answer: inactive

Question: Which Potency does the source give for `OCC1OC(n2cnc3cc(Cl)c(Cl)cc32)C(O)C1O` (centres undefined) here?
Answer: inactive

Question: With `COc1ccc(CC2NC[C@H](O)[C@H]2OC(C)=O)cc1` (some centres undefined) as the molecule, how does the Potency read?
Answer: inactive

Question: Which Potency does the source give for `CC1CC(Cl)CCC1C(=O)OC(C)(C)C` (centres undefined) here?
Answer: inactive

Question: Which Potency does the source give for `CSc1nc(NC(C)C)nc(NC(C)C)n1` here?
Answer: inactive

Question: Which Potency does the source give for `CC1(C)C(C(Cl)Cl)C2(Cl)C(Cl)C(Cl)C1(Cl)C2(Cl)Cl` (centres undefined) here?
Answer: inactive

Question: For `CC(CO)NC(=O)C1C=C2c3cccc4[nH]cc(c34)C[C@H]2N(C)C1` (some centres undefined), which Potency is on record?
Answer: inactive

Question: For `NCC(N)C(=O)c1ccccc1` (centres undefined), which Potency is on record?
Answer: inactive

Question: With `C[C@@]12C=CC(=O)C=C1CCC1C2CC[C@]2(C)C(=O)CCC12` (some centres undefined) as the molecule, how does the Potency read?
Answer: inactive

Question: With `CC(=O)OCC1=C(C(=O)O)N2C(=O)C(NC(=O)CCCC(N)C(=O)O)C2SC1` (centres undefined) as the molecule, how does the Potency read?
Answer: inactive

Question: For `C=CCN1CC[C@]23c4c5ccc(O)c4OC2C(=O)CC[C@]3(O)C1C5` (some centres undefined), which Potency is on record?
Answer: inactive

Question: For `COC(=O)[C@]1(C)CC[C@@]2(C)CC[C@@]3(C)C4=CC=C5C(=CC(=O)C(O)=C5C)[C@@]4(C)CC[C@@]3(C)C2C1` (some centres undefined), which Potency is on record?
Answer: inactive

Question: For `OCC(O)Cc1ccc2c(c1)OCO2` (centres undefined), which Potency is on record?
Answer: inactive

Question: Which Potency does the source give for `COC(=O)/C(C)=C\CC12OC(C)(C)C3CC(C=C4C(=O)c5c(OC)c6c(c(CC=C(C)C)c5OC431)OC(C)(CCC=C(C)C)C=C6)C2=O` (centres undefined) here?
Answer: inactive

Question: With `C[C@H]1O[C@H](O[C@H]2[C@H](O)[C@@H](O)[C@@H](O)[C@H](O)[C@@H]2O)[C@@H](N)C[C@@H]1NC(=N)C(=O)O` as the molecule, how does the Potency read?
Answer: inactive

Question: With `CN(CCC(N)CC(=O)NC1C=CC(n2ccc(N)nc2=O)OC1C(=O)O)C(=N)N` (centres undefined) as the molecule, how does the Potency read?
Answer: inactive

Question: With `CC1CC(C)C(=O)[C@H](C(O)CC2CC(=O)NC(=O)C2)C1` (some centres undefined) as the molecule, how does the Potency read?
Answer: inactive

Question: With `CC[C@]1(O)CC(O[C@@H]2CC(N(C)C)C(O)C(C)O2)c2c(cc3c(c2O)C(=O)c2c(O)cccc2C3=O)C1C(=O)OC` (some centres undefined) as the molecule, how does the Potency read?
Answer: 15.8 µM (active)

Question: With `COc1ccc(C2Oc3c(I)c(OC)cc(OC)c3CC2O)cc1OC` (centres undefined) as the molecule, how does the Potency read?
Answer: inactive

Question: With `NC1C[C@H]1c1ccccc1` (some centres undefined) as the molecule, how does the Potency read?
Answer: inactive

Question: For `N#Cc1c(Cl)c(Cl)c(Cl)c(C#N)c1Cl`, which Potency is on record?
Answer: inactive

test system: not listed separately; experiment: Confirmation and Secondary Assay for Modulators of Hemoglobin Beta Chain Splicing at IVS2 705 locus (AID 930); details: HeLa EGFP-705 splicing reporter, GFP fluorescence, 48 h; series mostly up to 46.1 µM;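 further: HeLa cells stably expressing the EGFP-705 splicing reporter; GFP fluorescence per well restored by corrected splicing of the IVS2-705 intron in EGFP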
Procedure, shortened: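 HeLa IVS2-705 EGFP reporter cells, 500/well, compound 2 d at 37C; correct splicing yields fluorescent EGFP. Control: 500 nM antisense PNA. Read-out: total peak GFP intensity.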

Question: With `COc1c2c(c(CC=C(C)C)c3oc(=O)c(-c4ccc(O)cc4)c(O)c13)OC(C)(C)C=C2` as the molecule, how does the outcome read?
Answer: inactive

Question: With `CCC1C(=O)OC[C@H]1Cc1cncn1C` (some centres undefined) as the molecule, how does the outcome read?
Answer: inactive

Question: Which outcome does the source give for `CC(=O)Oc1c2c(c(CC=C(C)C)c3c1C(=O)C1=CC4CC5C(C)(C)OC(C/C=C(\C)C(=O)O)(C4=O)[C@]15O3)OC(C)(CCC=C(C)C)C=C2` (some centres undefined) here?
Answer: inactive

Question: With `CNNC` as the molecule, how does the outcome read?
Answer: inactive

Question: With `CC(=O)OC1C2CCC3C1(CC(O)[C@@]1(O)[C@@H](CC(O)C1(C)C)[C@]3(C)O)C[C@@]2(C)O` (some centres undefined) as the molecule, how does the outcome read?
Answer: inactive

Question: With `O=C1CC[C@]2(O)C3Cc4ccc(O)c5c4C2(CCN3CC2CC2)C1O5` (some centres undefined) as the molecule, how does the outcome read?
Answer: inactive

Question: Which outcome does the source give for `CCCCN(CC)c1c([N+](=O)[O-])cc(C(F)(F)F)cc1[N+](=O)[O-]` here?
Answer: inactive

Question: For `COc1ccc(C(=O)O)cc1OC`, which outcome is on record?
Answer: inactive

Question: Which outcome does the source give for `CN(C)C1C(=O)C(C(N)=O)=C(O)[C@@]2(O)C(=O)C3=C(O)c4c(O)cccc4[C@@](C)(O)C3CC12` (some centres undefined) here?
Answer: inactive

Question: For `CCC1C2CC3C4N(C)c5ccccc5[C@]45CC(C2C5O)N3C1O` (some centres undefined), which outcome is on record?
Answer: inactive

Question: Which outcome does the source give for `OCC1OC(n2cnc3cc(Cl)c(Cl)cc32)C(O)C1O` (centres undefined) here?
Answer: inactive

Question: Which outcome does the source give for `COc1ccc(CC2NC[C@H](O)[C@H]2OC(C)=O)cc1` (some centres undefined) here?
Answer: inactive

Question: With `CC1CC(Cl)CCC1C(=O)OC(C)(C)C` (centres undefined) as the molecule, how does the outcome read?
Answer: inactive

Question: For `CSc1nc(NC(C)C)nc(NC(C)C)n1`, which outcome is on record?
Answer: inactive

Question: With `CC1(C)C(C(Cl)Cl)C2(Cl)C(Cl)C(Cl)C1(Cl)C2(Cl)Cl` (centres undefined) as the molecule, how does the outcome read?
Answer: inactive

Question: Which outcome does the source give for `CC(CO)NC(=O)C1C=C2c3cccc4[nH]cc(c34)C[C@H]2N(C)C1` (some centres undefined) here?
Answer: inactive

Question: With `NCC(N)C(=O)c1ccccc1` (centres undefined) as the molecule, how does the outcome read?
Answer: inactive

Question: For `C[C@@]12C=CC(=O)C=C1CCC1C2CC[C@]2(C)C(=O)CCC12` (some centres undefined), which outcome is on record?
Answer: inactive

Question: Which outcome does the source give for `CC(=O)OCC1=C(C(=O)O)N2C(=O)C(NC(=O)CCCC(N)C(=O)O)C2SC1` (centres undefined) here?
Answer: inactive

Question: Which outcome does the source give for `C=CCN1CC[C@]23c4c5ccc(O)c4OC2C(=O)CC[C@]3(O)C1C5` (some centres undefined) here?
Answer: inactive

Question: Which outcome does the source give for `COC(=O)[C@]1(C)CC[C@@]2(C)CC[C@@]3(C)C4=CC=C5C(=CC(=O)C(O)=C5C)[C@@]4(C)CC[C@@]3(C)C2C1` (some centres undefined) here?
Answer: inactive

Question: For `OCC(O)Cc1ccc2c(c1)OCO2` (centres undefined), which outcome is on record?
Answer: inactive

Question: For `COC(=O)/C(C)=C\CC12OC(C)(C)C3CC(C=C4C(=O)c5c(OC)c6c(c(CC=C(C)C)c5OC431)OC(C)(CCC=C(C)C)C=C6)C2=O` (centres undefined), which outcome is on record?
Answer: inactive

Question: Which outcome does the source give for `C[C@H]1O[C@H](O[C@H]2[C@H](O)[C@@H](O)[C@@H](O)[C@H](O)[C@@H]2O)[C@@H](N)C[C@@H]1NC(=N)C(=O)O` here?
Answer: inactive

Question: Which outcome does the source give for `CN(CCC(N)CC(=O)NC1C=CC(n2ccc(N)nc2=O)OC1C(=O)O)C(=N)N` (centres undefined) here?
Answer: inactive

Question: For `CC1CC(C)C(=O)[C@H](C(O)CC2CC(=O)NC(=O)C2)C1` (some centres undefined), which outcome is on record?
Answer: inactive

Question: With `COc1ccc(C2Oc3c(I)c(OC)cc(OC)c3CC2O)cc1OC` (centres undefined) as the molecule, how does the outcome read?
Answer: inactive

Question: For `NC1C[C@H]1c1ccccc1` (some centres undefined), which outcome is on record?
Answer: inactive

Question: With `N#Cc1c(Cl)c(Cl)c(Cl)c(C#N)c1Cl` as the molecule, how does the outcome read?
Answer: inactive

Source: PubChem BioAssay (NCATS)
